# Screens (PubChem)
# TGFb SMAD3 inh – blocks TGF-b signaling; hit rate 1.2% among 410,000; AID 588855; Potency, µM (highest dose often 46.1 µM), for the others: at the highest dose activity, negative = inhibition, usual class: inhibitors; HepG2 CAGA-GFP TGF-b/SMAD3 reporter, GFP fluorescence, 18 h; TGF-beta stimulated, 500 pg/mL final; also: potency is read from the fitted curve at half-maximal effect; % is scaled to controls: 0 for no effect and ±100 for the full control effect; nearly all actives have a fitted effect of over 65% in size
#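 TGF-beta reporter screen: HEPG2 CAGA-GFP, 1% FBS, 500 pg/mL TGF-beta final, 18 h; per-cell GFP summed per well; curves fitted and categorized by class.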
# HepG2 tox – HepG2 cytotoxicity, counter-screen for TGF-b inhibitors; AID 588856; hit rate 0.76% among 410,000; HepG2 CAGA-GFP viability, ATP luminescence, 18 h; Potency, µM (doses to about 46.1 µM), for the others: at the top dose activity change, negative = cytotoxicity, actives largely listed as cytotoxic; also: potency is read from the fitted curve at half-maximal effect
#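 CellTiter-Glo luminescence gave cytotoxicity after 18 hours at 37 degrees C. The cells were HepG2 CAGA-GFP in 1% FBS DMEM, stimulated with 500 pg/mL TGF-beta after compound addition. %Activity was normalised to no-cell wells (complete cell-killing) and DMSO (no toxicity), and curves were fitted and classified.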
# TDP1 block – blocks human tyrosyl-DNA phosphodiesterase 1; Q9NUW8; recombinant TDP1, AlphaScreen DNA substrate cleavage; Potency, µM (titrated, usually from 130 µM), without a hit: at the highest dose activity change, negative = inhibition, most hits filed as inhibitors; hit rate 0.28% among 350,000; also: potency is read from the fitted curve at half-maximal effect; % is scaled to controls: 0 for no effect and ±100 for the full control effect; nearly all actives have a fitted effect of over 40% in size
# Target sequence (Q9NUW8 whole entry, looked up): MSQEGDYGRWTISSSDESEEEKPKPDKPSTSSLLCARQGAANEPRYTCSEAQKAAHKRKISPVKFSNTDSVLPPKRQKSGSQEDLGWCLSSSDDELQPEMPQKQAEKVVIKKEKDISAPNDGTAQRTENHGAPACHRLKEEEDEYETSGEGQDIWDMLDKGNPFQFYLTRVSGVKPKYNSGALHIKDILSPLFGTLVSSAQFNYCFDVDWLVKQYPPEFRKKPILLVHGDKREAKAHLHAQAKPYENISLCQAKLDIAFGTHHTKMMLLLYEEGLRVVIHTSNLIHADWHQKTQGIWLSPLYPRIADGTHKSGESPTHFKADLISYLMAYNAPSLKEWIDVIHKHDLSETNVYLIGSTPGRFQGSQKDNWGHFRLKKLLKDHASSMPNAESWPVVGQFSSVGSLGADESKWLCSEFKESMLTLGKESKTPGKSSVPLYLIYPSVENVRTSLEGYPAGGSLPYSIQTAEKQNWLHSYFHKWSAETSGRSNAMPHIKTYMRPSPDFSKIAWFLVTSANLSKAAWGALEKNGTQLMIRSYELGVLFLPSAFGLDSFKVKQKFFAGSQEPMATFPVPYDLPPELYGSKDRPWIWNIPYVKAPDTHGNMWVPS
#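 Recombinant E. coli-expressed Tdp1 (1 nM) preincubated with compound 15 min at RT, then 5'-biotin/3'-phosphotyrosine-FITC DNA substrate (15 nM) added for 5 min. AlphaScreen beads (10 ug/ml) added, 10 min RT; tyrosine-FITC cleavage read as signal loss.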
# IL1B secr inh – blocks inflammasome-driven IL-1 beta release; hit rate 4.7% among 360,000; THP-1 LPS/ATP IL-1B secretion, AlphaLISA, 16 h; stronger effect = lower value; activity change, % at 57.5 µM; in the data active = activity change below about -50%; inconclusive = mostly about -30% to -49%; also: % is scaled to controls: 0 for no effect and ±100 for the full control effect
#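 Secreted IL-1B measured by AlphaLISA bead assay after 16 h compound exposure of THP-1 cells; compounds (final up to 57.5 uM) added 1 h before LPS (250 ng/mL) and ATP (1.25 mM) stimulation; lower signal means less secretion.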
# TDP1 cell noCPT – qHTS for Inhibitors of human tyrosyl-DNA phosphodiesterase 1 (TDP1): qHTS in cells in absence of CPT | DT40 Tdp1-/- hTDP1 cells, no CPT, ATP luminescence, 48 h | Potency, µM (highest dose often 46.2 µM), for the others: top-dose activity change, negative = growth inhibition, usual class: inhibitors | hit rate 15% among 420,000 | AID 686978, 2013; also: potency is read from the fitted curve at half-maximal effect; % is scaled to controls: 0 for no effect and ±100 for the full control effect; nearly all actives have a fitted effect of over 55% in size
#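 A cellular qHTS used chicken DT40 cells lacking endogenous Tdp1 but carrying stably transfected human TDP1. Compounds were applied without camptothecin, and cell growth kinetics were judged by ATP-dependent luminescence after ≥48 hr.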
# TDP1 cell CPT – growth inhibition of DT40 Tdp1-/-;hTDP1 cells with camptothecin (screen for TDP1 inhibitors). chicken DT40 Tdp1-/-;hTDP1 cells + 20 nM CPT, ATP luminescence, 48 h. Potency, µM (series often up to 46.2 µM), without a hit: top-dose activity change, negative = growth inhibition, most hits filed as inhibitors. hit rate 12% among 420,000. AID 686979; also: potency is read from the fitted curve at half-maximal effect; % is scaled to controls: 0 for no effect and ±100 for the full control effect; nearly all actives have a fitted effect of over 55% in size
#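 Chicken DT40 Tdp1-/- cells complemented with human TDP1, 400 cells/well, exposed to compounds plus 20 nM camptothecin for at least 48 h at 37 C; viability read as ATP content by CellTiter-Glo luminescence.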
# Numbers without * were called inactive; u = inconclusive; x = not tested or not shown. Only some compounds are listed: those with a hit (about 19% of all), similar ones and a draw of the others. Unless noted, calls follow the shape of the dose curve; as a rule, active = well fitted curve in the direction sought with a large enough effect; inconclusive = small, poorly fitted or top-dose-only effect, or another doubt; inactive = no such curve, though single readings can be large; an effect the other way counts as inactive or inconclusive.
SMILES,TGFb SMAD3 inh,HepG2 tox,TDP1 block,IL1B secr inh,TDP1 cell noCPT,TDP1 cell CPT
CC(=O)N1CCc2cc(S(=O)(=O)NC(Cc3ccccc3)C(=O)NCc3ccccc3Cl)ccc21 (centres undefined),-32%,-2%,7%,x,-20%,-6%
CC1Cc2ccccc2N1C(=O)Cn1c(=O)oc2cc(S(=O)(=O)NC3CCCC3)ccc21 (centres undefined),-19%,-15%,3%,-52*,u,u
CCOc1cc(CNc2ccc3cn[nH]c3c2)ccc1OC,u,-39%,5%,-19,21µM*,u
CC1=C(C(=O)N2CCOCC2)C(c2ccc(O)cc2)NC(=S)N1 (centres undefined),-2%,-1%,2%,3,1%,9%
CC(C)N(C(=S)Nc1cccc(C(F)(F)F)c1)C(C)c1ccccn1 (centres undefined),-24%,-21%,-8%,-91*,u,-9%
O=C(NCc1ccccc1Cl)c1ccc2c(O)c(S(=O)(=O)c3ccccc3)c(=O)[nH]c2c1,-22%,-9%,-5%,x,10%,18%
C[C@@H]1C[C@H]2C3C[C@H](F)C4=CC(=O)C=CC4(C)[C@@]3(F)[C@@H](O)CC2(C)[C@@]1(O)C(=O)COC(=O)C(C)(C)C (some centres undefined),x,x,x,x,u,14%
CCn1c(O)c(/C=N/N=C/c2ccccc2)c2ccc(C3=NNC(=O)CC3)cc21,46%,-4%,-2%,u,18µM*,u
CCCCNc1ccc(C(CC(N)=O)NC(=O)c2ccccc2)cc1[N+](=O)[O-] (centres undefined),u,1%,6%,-12,15µM*,18µM*
Cc1ccc(-n2c(C)nc3c(cnn3-c3ccccc3C)c2=O)cc1F,-4%,-7%,0%,x,u,u
COC(=O)[C@@]1(Cc2ccc(OC)cc2)[C@H]2c3cc(C(=O)N4CCCC4)n(Cc4nc5ccccc5[nH]4)c3C[C@H]2CN1C(=O)c1ccccc1,x,x,16%,x,x,x
Cc1cc(C)c2sc(NC(=O)c3ccc([N+](=O)[O-])o3)nc2c1,-16%,-24%,x,u,u,u
COC(=O)C1=C(C)NC(C)=C(C(=O)OC)C1c1ccc(-c2cccc([N+](=O)[O-])c2)o1,-26%,-20%,8%,u,u,u
C=CCn1c(CNc2ccc(C)cc2)nnc1SCC(=O)N/N=C/c1ccc(O)cc1O,u,1%,11%,82,u,18µM*
O=c1c2ccc([N+](=O)[O-])cc2ncn1CCOc1ccc(Cl)cc1,u,-33%,11%,-6,15µM*,18µM*
Cn1nnnc1SCCNCc1cc(Cl)ccc1OCc1ccccc1,u,-48%,9%,-9,23µM*,26µM*
COc1ccc(C2CC(=O)Nc3cc(OC)c(OC)cc32)cc1Br (centres undefined),-4%,-23%,8%,0,-8%,-16%
CC1(C)c2cc(Cl)ccc2-n2c1cc(O)c(-c1ccccc1)c2=O,-2%,-22%,4%,15,6%,-1%
O=C(Nc1ccccc1Cl)C1CCN(c2nc3ccccc3[nH]2)CC1,-16%,-8%,3%,x,-29%,-10%
CSc1ccc(CN(C)C(=O)CN2C(=O)NC3(CCCC3)C2=O)cc1,-9%,0%,0%,10,-19%,0%
CCOC(=O)N1CCC(N2CCN(S(=O)(=O)c3ccc([N+](=O)[O-])cc3)CC2)CC1,-19%,-24%,-10%,0,u,13µM*
Cc1cc(NC(=O)CCNS(=O)(=O)c2ccc3c(c2)CCCC(=O)N3)ccc1Br,-10%,-11%,-1%,x,x,x
O=C(CCc1ccc(S(=O)(=O)N2CCOCC2)cc1)Nc1ccccc1F,-7%,-14%,1%,2,-29%,-5%
COc1ccccc1-n1c2nc3ccccc3nc2c2c(=O)n(-c3cc(C)cc(C)c3)cnc21,0%,-10%,1%,-95*,u,3.7µM*
COc1ccccc1CCc1nnc(CCC(=O)N(C)Cc2cccc3cnccc23)o1,-20%,-17%,3%,-8,23µM*,u
SMILES,TGFb SMAD3 inh,HepG2 tox,TDP1 block,IL1B secr inh,TDP1 cell noCPT,TDP1 cell CPT
CCC(C)(Oc1ccc(C2(c3ccc(OC(C)(CC)C(=O)O)cc3)CCCCC2)cc1)C(=O)O (centres undefined),x,x,x,x,5%,10%
O=C(NCc1ccc(Cl)cc1)c1cnc(N2CCCCC2)c2ccccc12,u,-18%,-7%,x,u,u
CCN1CCN(C(=O)c2cc3c(-c4ccc(Cl)cc4)nn(C)c3s2)CC1,-17%,-38%,4%,u,u,u
C=C(C)C(=O)/C=C/C=C/c1ccccc1,x,x,-3%,x,x,x
Cc1ccccc1CNC(=O)c1ccc(NC(=O)c2nsc3ccccc23)cc1,-11%,-44%,0%,x,12µM*,15µM*
CCCCc1ccc(Nc2nc(N3CCOCC3)nc(N3CCOCC3)n2)cc1,-1%,-1%,8%,-17,u,u
CN(Cc1ccc(F)cc1)C(=O)c1ccc(NC(=O)CC2SC(N3CCCC3)=NC2=O)cc1 (centres undefined),15%,-6%,1%,0,10%,7%
CCOC(=O)[C@]12CCC=C1N(Cc1cccc3ccccc13)C(=O)[C@H](CC(=O)NCc1cccc3ccccc13)C2,x,x,x,0,u,u
Cc1cccc(NC(=S)/N=C(\N)Nc2nc(C)c3cc(C)ccc3n2)c1,u,4%,3%,u,23µM*,21µM*
CCN(CC)S(=O)(=O)c1ccc2c(c1)N(CC(=O)NCc1ccccc1)C(=O)C1CCCCN21 (centres undefined),6%,3%,4%,x,-11%,u
Cc1ccc(N(C(=O)CCl)C(C(=O)NC2CCCCC2)c2cccnc2)cc1C (centres undefined),u,-26%,2%,-100*,1.6µM*,1.8µM*
NCCCCN,x,x,6%,x,-3%,2%
CCC(=O)Nc1ccc(C2C(=O)c3ccccc3C2=O)cc1,4%,-22%,x,-3,21µM*,16µM*
COc1cc(C(=O)OCC(=O)N2c3ccccc3NC(=O)C2(C)C)ccc1OCC(C)C,-31%,-22%,x,-81*,u,u
Cc1ccc(C(=O)Nc2cccc(-c3nc(CNC(=O)C4(C)CC4)c(C)o3)c2)s1,x,x,x,x,-6%,-9%
Oc1ccc2c(c1)C1CCCC1(N1CCOCC1)O2 (centres undefined),-7%,-20%,-1%,-13,u,23µM*
CC1CC1c1ccc(/C=C(\C#N)C(=O)Nc2ccc(Cl)cc2)o1 (centres undefined),7%,-11%,3%,-14,16µM*,u
CCOC(=O)c1cc(-c2ccccc2)sc1NC(=O)c1ccc(OC)c(OC)c1,26%,-3%,x,-3,u,13µM*
Clc1cccc(CNc2ccn3nc(-c4ccc(OCCN5CCOCC5)cc4)cc3n2)c1,11µM*,-48%,x,-5,12µM*,8.2µM*
